Laboratory results reported in PubChem BioAssay (Tox21).
Inconclusive results are not listed. Active and inactive are the calls of the source. The call rests on the fitted dose curve; in most records, active means well fitted cell-killing curve with a large enough effect in the repeat runs; inconclusive means weak or mixed curves, or effect the other way; inactive means flat fitted curve, though single readings scatter.

Test: qHTS assay to identify small molecule agonists of the TGF-beta/Smad signaling pathway - cell viability counter screen (AID 1346829); further: top concentration of the series differs between compounds; nearly all actives have a fitted effect of over 45% in size
Conditions: SBE-bla HEK293T viability, CellTiter-Glo luminescence, 5 h; series mostly up to 76.8 µM
From the text: National Center for Advancing Translational Sciences [NCATS]
NIH Chemical Genomics Center [NCGC]
U.S. Environmental Protection Agency [EPA]
National Institutes of Environmental Health Sciences [NIEHS]
National Toxicology Program [NTP]
U.S. Food and Drug Administration [FDA]
Transforming growth factor beta (TGF-beta) superfamily consists of a large number of structurally related dimeric proteins that act as hormones or local mediators in regulating a wide range of biological functions. This superfamily includes TGF-betas themselves, the bone morphogenetic proteins (BMPs) and the activins. These ligands induce oligomerization of serine/threonine receptor kinases and phosphorylate the cytoplasmic signaling molecules of Smad protein family. CellSensor SBE-bla HEK 293T cell line (Life Technologies, Carlsbad, CA), responsive to TGF-beta was used to screen Tox21 10K compound library for identification of agonists/antagonists of the Smad signaling pathway. This cell line contains a beta-lactamase reporter gene under control of the Smad binding element (SBE) stably integrated into HEK 293T cells. Also cytotoxicity of the compounds was tested in parallel by measuring the cell viability using CellTiter-Glo assay system in the same wells.
Tox21 Assay Protocol Summary:
SBE-bla HEK 293T cells were dispensed at 4,000/well in 6 uL of assay medium into black wall/clear-bottom 1536-well plates using a Multidrop Combi (ThermoFisher Scientific, Waltham, MA) dispenser. After the assay plates were incubated at 37 C and 5% CO2 for an overnight, 23 nL of compounds dissolved in DMSO, positive controls or DMSO only was transferred to the assay plate by a Pintool station (Kalypsys, San Diego, CA). The assay plates were incubated at 37 C and 5% CO2 for 5 hr. One uL of LiveBLAzer B/G FRET substrate (Life Technologies) was added using a Flying Reagent Dispenser (FRD, Aurora Discovery, San Diego, CA) and the plates were incubated at room temperature for 2 hr. Fluorescence intensity (405 nm excitation, 460 nm and 530 nm emissions) was measured using an Envision plate reader (PerkinElmer, Shelton, CT). For cytotoxicity read, 4 uL of CellTiter-Glo reagent (Promega Corporation, Madison, WI) was added to each well of the assay plates using FRD. After 30min incubation at room temperature, the luminescence intensity was measured using ViewLux plate reader (PerkinElmer).

SMILES	outcome
C[C@@H](CN1CC(=O)NC(=O)C1)N1CC(=O)NC(=O)C1	inactive
CC/C=C/CCCCCCCCCCOC(C)=O	inactive
CN(C)c1ccncc1	inactive
Cc1cc(=O)oc2cc(O[C@@H]3SC[C@@H](O)[C@H](O)[C@H]3O)ccc12	inactive
Cc1ccccc1C#N	inactive
O=C1c2ccccc2C(=O)N1CO	inactive
Cc1cc(C)c(C)c(C)c1	inactive
COC(=O)N/N=C/c1c[n+]([O-])c2ccccc2[n+]1[O-]	inactive
CN1C(CCl)Nc2cc(Cl)c(S(N)(=O)=O)cc2S1(=O)=O (stereo not given)	inactive
CCCCNCC	inactive
CNC(=O)c1c(I)c(NC(C)=O)c(I)c(C(=O)O)c1I	inactive
COc1cc(C(=O)NC2CCCNC2)cc(OC)c1OC (stereo not given)	inactive
CC(=O)c1ccc2ccc3ccccc3c2c1	inactive
CC(C)(C)OC=O	inactive
O=c1[nH]c(=O)c2cn[nH]c2[nH]1	inactive
O=C(O)COc1ccc2ccccc2c1	inactive
O=C(O)Cc1c(Cl)ccc(Cl)c1Cl	inactive
CCCCCC(CC)OC(=O)CCCOc1ccc(Cl)cc1Cl (stereo not given)	inactive
COC(=O)c1c(C)cc(O)c(C)c1O	inactive
C=CCOC(=O)CCCCCCCC	inactive

SMILES	outcome
O=CN1CCCCC1	inactive
COc1cc(NS(=O)(=O)c2ccc(N)cc2)ncn1	inactive
CC(C)(C)C(=O)CC(=O)C(C)(C)C	inactive
CSC(=O)c1cccc2nnsc12	inactive
CC(CC(=O)Cl)CC(C)(C)C (stereo not given)	inactive
Cc1ccc(O)c(C(=O)c2ccccc2)c1	inactive
CCNC(=O)C(C)OC(=O)Nc1ccccc1 (stereo not given)	inactive
NC(=O)CC[C@@H](N)C(=O)O	inactive
O=S(=O)(O)c1ccc(Cl)cc1	inactive
CN(C)CCC[C@@]1(c2ccc(F)cc2)OCc2cc(C#N)ccc21	inactive
C=C(C)C(=O)OCCCC	inactive
O=C1Nc2ccccc2C1=O	inactive
CC(=O)c1c(C)cc(C(C)(C)C)cc1C	inactive
CN(C)CCc1c[nH]c2ccc(CS(=O)(=O)N3CCCC3)cc12	inactive
O=C1CC2(CCCC2)CC(=O)N1CCNCC1COc2ccccc2O1 (stereo not given)	inactive
CC1=C(O)C(=O)CO1	inactive
CC(C)=CCC/C(C)=C\C#N	inactive
O=C(c1ccccc1)c1cccc(O)c1	inactive
CCCCc1ccc(Cl)cc1	inactive
CC(C)C(=O)Nc1cccc(C2CN3CCSC3=N2)c1 (stereo not given)	inactive
